Common to all, as to assay: DAPPL (digital affinity profiling via proximity ligation, sequencing); 10 mM Tris-HCl pH 7.5, 50 mM NaCl, 1 mM DTT, 4% glycerol, room temperature, 30 min; GST-TFs on glutathione beads, 16-mer random dsDNA library, 0.1% formaldehyde crosslink after washing; high values mean tight binding
Common to all, as to conditions: protein: recombinant; tags: N-terminal GST; dsDNA, one strand shown

In one test the target is T1, ERF (Homo sapiens, UniProt P50548 1-548).
T1 sequence: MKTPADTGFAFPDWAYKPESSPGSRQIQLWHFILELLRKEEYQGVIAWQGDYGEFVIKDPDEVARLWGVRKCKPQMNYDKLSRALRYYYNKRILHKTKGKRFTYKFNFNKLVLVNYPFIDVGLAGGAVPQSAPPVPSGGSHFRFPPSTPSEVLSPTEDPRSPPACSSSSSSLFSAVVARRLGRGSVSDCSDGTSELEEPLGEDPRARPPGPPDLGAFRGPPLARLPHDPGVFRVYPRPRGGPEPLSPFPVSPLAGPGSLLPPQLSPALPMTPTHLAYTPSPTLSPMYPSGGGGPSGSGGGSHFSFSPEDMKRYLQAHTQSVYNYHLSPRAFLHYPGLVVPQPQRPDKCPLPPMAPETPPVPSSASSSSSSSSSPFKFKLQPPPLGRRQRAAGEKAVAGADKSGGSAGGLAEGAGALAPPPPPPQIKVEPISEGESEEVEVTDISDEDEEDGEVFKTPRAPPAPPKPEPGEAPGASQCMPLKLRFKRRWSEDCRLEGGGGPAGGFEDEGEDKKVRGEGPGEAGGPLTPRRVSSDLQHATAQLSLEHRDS
An outline of the steps: (§1)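 A tag-only sample was pooled with DNA-barcoded human transcription factors that had been expressed in yeast as GST fusions and captured on glutathione beads. The pools were incubated for 30 min at room temperature with 200 nmole of a random double-stranded 16-mer DNA library in Tris/NaCl/DTT/glycerol buffer, then washed, crosslinked with 0.1% formaldehyde, proximity-ligated (BsaI/T4 ligase, 1 h, 37 °C), PCR-amplified and sequenced on an Illumina NextSeq500. Binding signal is each hexamer's read frequency for a factor divided by its frequency for the tag-only sample.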

The target in a further test is T2, ETV3L (Homo sapiens, UniProt Q6ZN32 1-361).
T2 sequence: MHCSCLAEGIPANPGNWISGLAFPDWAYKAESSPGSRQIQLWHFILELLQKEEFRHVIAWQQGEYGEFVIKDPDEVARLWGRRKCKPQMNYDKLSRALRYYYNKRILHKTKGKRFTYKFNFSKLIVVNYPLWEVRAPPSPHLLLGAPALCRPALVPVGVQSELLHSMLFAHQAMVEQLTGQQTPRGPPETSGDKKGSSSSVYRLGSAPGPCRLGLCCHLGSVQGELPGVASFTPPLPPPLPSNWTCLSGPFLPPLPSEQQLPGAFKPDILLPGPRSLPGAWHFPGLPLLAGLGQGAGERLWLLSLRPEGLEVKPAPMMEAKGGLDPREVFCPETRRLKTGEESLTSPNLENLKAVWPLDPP
An outline of the steps: as §1

The target in the next test is T3, ETS2 (Homo sapiens, UniProt P15036 1-469).
T3 sequence: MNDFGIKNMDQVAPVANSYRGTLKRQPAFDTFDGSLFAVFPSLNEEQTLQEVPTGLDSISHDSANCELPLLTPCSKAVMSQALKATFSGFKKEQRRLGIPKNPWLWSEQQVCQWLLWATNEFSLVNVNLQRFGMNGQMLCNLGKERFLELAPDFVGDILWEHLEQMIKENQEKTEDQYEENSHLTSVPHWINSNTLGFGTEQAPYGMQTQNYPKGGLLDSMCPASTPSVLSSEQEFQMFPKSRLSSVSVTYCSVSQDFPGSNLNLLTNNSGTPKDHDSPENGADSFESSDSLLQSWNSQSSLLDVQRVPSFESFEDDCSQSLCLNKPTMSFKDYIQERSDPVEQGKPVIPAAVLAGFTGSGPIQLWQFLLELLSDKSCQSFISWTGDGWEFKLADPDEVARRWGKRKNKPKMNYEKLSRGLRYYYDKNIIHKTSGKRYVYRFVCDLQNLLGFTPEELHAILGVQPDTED
An outline of the steps: as §1

The next test deals with T4, ETV7 (Homo sapiens, UniProt Q9Y603 1-341).
T4 sequence: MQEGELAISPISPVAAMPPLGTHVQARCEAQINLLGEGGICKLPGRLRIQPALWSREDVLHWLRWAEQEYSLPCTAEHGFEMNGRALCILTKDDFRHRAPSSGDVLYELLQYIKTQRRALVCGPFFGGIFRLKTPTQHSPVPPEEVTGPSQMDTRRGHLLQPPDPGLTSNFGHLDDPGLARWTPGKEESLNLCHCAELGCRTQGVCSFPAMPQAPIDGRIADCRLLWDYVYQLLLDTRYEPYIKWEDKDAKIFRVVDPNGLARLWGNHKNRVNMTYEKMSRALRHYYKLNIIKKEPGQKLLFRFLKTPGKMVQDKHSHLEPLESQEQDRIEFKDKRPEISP
The method in brief: as §1

A further test addresses T5, ELF5 (Homo sapiens, UniProt Q9UKW6-2 1-255).
T5 sequence: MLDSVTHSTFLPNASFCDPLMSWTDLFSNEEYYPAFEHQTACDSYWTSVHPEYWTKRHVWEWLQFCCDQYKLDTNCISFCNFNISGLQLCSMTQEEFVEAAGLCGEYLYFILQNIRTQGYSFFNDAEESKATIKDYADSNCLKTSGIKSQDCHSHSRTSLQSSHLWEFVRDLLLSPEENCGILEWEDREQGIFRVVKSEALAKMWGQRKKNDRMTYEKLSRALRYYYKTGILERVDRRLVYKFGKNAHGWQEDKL
The method in brief: as §1

The target in another test is T6, ETV3 (Homo sapiens, UniProt P41162-2 1-143).
T6 sequence: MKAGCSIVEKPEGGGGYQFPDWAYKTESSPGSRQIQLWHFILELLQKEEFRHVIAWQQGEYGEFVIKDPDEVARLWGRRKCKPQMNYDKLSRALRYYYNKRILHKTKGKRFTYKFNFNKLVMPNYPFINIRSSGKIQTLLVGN
The method in brief: as §1

Another test has as its target ETV6 (Homo sapiens, UniProt P41212 1-452). The method in brief:
as §1

The target of a further test is T7, SPDEF (Homo sapiens, UniProt O95238 1-335).
T7 sequence: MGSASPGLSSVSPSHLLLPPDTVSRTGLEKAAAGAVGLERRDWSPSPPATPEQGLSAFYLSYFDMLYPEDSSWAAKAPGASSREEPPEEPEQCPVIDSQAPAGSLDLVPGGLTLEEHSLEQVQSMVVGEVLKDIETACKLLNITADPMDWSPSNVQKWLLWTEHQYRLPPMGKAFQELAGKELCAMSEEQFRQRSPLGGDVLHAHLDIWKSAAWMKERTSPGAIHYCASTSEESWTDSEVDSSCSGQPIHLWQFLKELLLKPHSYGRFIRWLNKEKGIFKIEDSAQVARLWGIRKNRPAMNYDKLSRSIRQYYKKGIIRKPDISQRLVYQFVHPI
The method in brief:
as §1

ETV6, sequence (P41212 whole entry): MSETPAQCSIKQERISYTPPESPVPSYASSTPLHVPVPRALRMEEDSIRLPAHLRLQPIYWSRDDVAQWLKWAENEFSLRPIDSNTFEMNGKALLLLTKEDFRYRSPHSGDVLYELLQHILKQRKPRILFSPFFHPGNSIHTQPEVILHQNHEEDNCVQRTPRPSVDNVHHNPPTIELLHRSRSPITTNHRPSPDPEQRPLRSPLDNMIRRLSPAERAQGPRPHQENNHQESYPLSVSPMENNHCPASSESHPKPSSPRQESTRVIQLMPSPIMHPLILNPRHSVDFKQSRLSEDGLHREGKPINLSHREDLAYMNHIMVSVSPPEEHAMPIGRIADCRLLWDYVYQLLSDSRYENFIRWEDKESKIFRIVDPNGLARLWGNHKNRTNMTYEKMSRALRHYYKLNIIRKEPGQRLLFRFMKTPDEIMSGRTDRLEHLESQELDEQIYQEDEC

With GCTGGC, the binding signal is 1.12 fold enrichment (6-mer frequency, TF over GST control) with ERF; 1.04 fold enrichment (6-mer frequency, TF over GST control) in the test with ETV3L; 1.04 fold enrichment (6-mer frequency, TF over GST control) with ETS2; 1.12 fold enrichment (6-mer frequency, TF over GST control) in the test with ETV7; 1 fold enrichment (6-mer frequency, TF over GST control) with ELF5; 1.1 fold enrichment (6-mer frequency, TF over GST control) in the test with ETV3. Also, the binding signal with ETV6 was 1.02 fold enrichment (6-mer frequency, TF over GST control).

For the sequence AGGCTC, the binding signal in the test with ERF is 1.14 fold enrichment (6-mer frequency, TF over GST control); with ETV3L, 1.08 fold enrichment (6-mer frequency, TF over GST control); in the test with ETS2, 1.02 fold enrichment (6-mer frequency, TF over GST control); in the test with ETV7 it was 1.04 fold enrichment (6-mer frequency, TF over GST control); with ELF5 it was 1.04 fold enrichment (6-mer frequency, TF over GST control); with ETV3, 1.01 fold enrichment (6-mer frequency, TF over GST control). Besides, in the test with ETV6, the binding signal was 1.16 fold enrichment (6-mer frequency, TF over GST control).

As to CCCATG, the binding signal with ERF was 1.14 fold enrichment (6-mer frequency, TF over GST control); with ETV3L, 1.11 fold enrichment (6-mer frequency, TF over GST control); with ETS2 it was 1.02 fold enrichment (6-mer frequency, TF over GST control); in the test with SPDEF it was 1.1 fold enrichment (6-mer frequency, TF over GST control); with ETV3, 1.14 fold enrichment (6-mer frequency, TF over GST control); with ETV6 it was 1.12 fold enrichment (6-mer frequency, TF over GST control).

For the sequence TAGCTG, the binding signal with ERF was 1.16 fold enrichment (6-mer frequency, TF over GST control); with ETV3L it was 1.14 fold enrichment (6-mer frequency, TF over GST control); with ETS2 it was 1.04 fold enrichment (6-mer frequency, TF over GST control); with ETV7, 1.15 fold enrichment (6-mer frequency, TF over GST control); with ELF5 it was 1.13 fold enrichment (6-mer frequency, TF over GST control); in the test with ETV3, 1.23 fold enrichment (6-mer frequency, TF over GST control). Moreover, in the test with ETV6, the binding signal was 1.2 fold enrichment (6-mer frequency, TF over GST control).

With TGGTAG, the binding signal with ERF is 1.11 fold enrichment (6-mer frequency, TF over GST control); with ETV3L it was 1.02 fold enrichment (6-mer frequency, TF over GST control); with ETS2, 1.04 fold enrichment (6-mer frequency, TF over GST control); with ETV7, 1.18 fold enrichment (6-mer frequency, TF over GST control); with ELF5 it was 1.1 fold enrichment (6-mer frequency, TF over GST control); in the test with ETV3 it was 1.1 fold enrichment (6-mer frequency, TF over GST control).

For the sequence TAGCGA, the binding signal in the test with ERF is 1.19 fold enrichment (6-mer frequency, TF over GST control); with ETV3L it was 1.02 fold enrichment (6-mer frequency, TF over GST control); in the test with ETS2, 1.01 fold enrichment (6-mer frequency, TF over GST control); with SPDEF, 1.02 fold enrichment (6-mer frequency, TF over GST control); with ETV6, 1 fold enrichment (6-mer frequency, TF over GST control).

Consider GTTTGG, for which the binding signal is 1.11 fold enrichment (6-mer frequency, TF over GST control) with ERF; 1.09 fold enrichment (6-mer frequency, TF over GST control) in the test with ETV3L; 1.07 fold enrichment (6-mer frequency, TF over GST control) with ETS2; 1.12 fold enrichment (6-mer frequency, TF over GST control) with ETV7; 1.1 fold enrichment (6-mer frequency, TF over GST control) with ELF5; 1.1 fold enrichment (6-mer frequency, TF over GST control) with ETV3.

The values above are taken from paper PMC7862700, “An all-to-all approach to the identification of sequence-specific readers for epigenetic DNA modifications on cytosine”.
